Assay outcomes (PubChem BioAssay)
Shown are actives, neighbours in structure and some others; about 2.8% of the full set was active somewhere.
HIF-2a inh – HIF-2a inhibition | 786-0 RCC cells HIF-2a reporter, luciferase luminescence, overnight | 360,000 compounds, 0.72% hits | AID 624352 | inhibition, % at 18.8 µM;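 active = inhibition of the luminescence signal of 40% or more relative to plate controls, in a single-dose primary screen at 18.75 µM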
TRPM1 prom inh – reduces MITF-dependent TRPM1 promoter luciferase signal | SK-MEL-5 TRPM1 promoter luciferase, 24 h | inhibition, % at 12.5 µM | 330,000 compounds, 0.83% hits | AID 488899;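 active = mean inhibition across replicates of 60% or more, whatever share of single replicates reaches that level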
KKLEB tox – reduces viability of KKLEB cystic fibrosis airway cells. KKLEB CF airway cells viability, ATPlite luminescence, overnight; stronger effect = lower value; cells stimulated with P. aeruginosa culture filtrate. activity change (cytotoxicity), % at 5 µM. 360,000 compounds, 0.36% hits;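 active = corrected activity change at or below -50% at 5 µM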
CF NFkB block – inhibitors of cystic fibrosis induced NF-kB. 360,000 compounds, 0.86% hits. KKLEB NF-kB-GFP reporter, PAF-induced, GFP fluorescence overnight. inhibition, % at 5 µM;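 active = at least 50% inhibition at 5 µM, scaled per plate between neutral and stimulator controls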;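 note: PAF is a Pseudomonas aeruginosa culture filtrate used as stimulus; plate controls were PAF-stimulated DMSO wells for no effect and unstimulated DMSO wells for full effect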
Beta2AR agonist – agonists of human beta-2 adrenergic receptor inducing internalization | 340,000 compounds, 0.43% hits | Am2.2-beta2AR cells, FAP receptor internalization, flow cytometry | response, % (test concentration not listed) | P07550 | AID 504454;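 active = response above a set limit, near 3 SD of response in nonfluorescent compounds, cut at about 42% in these data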
Target sequence (P07550 whole entry, looked up): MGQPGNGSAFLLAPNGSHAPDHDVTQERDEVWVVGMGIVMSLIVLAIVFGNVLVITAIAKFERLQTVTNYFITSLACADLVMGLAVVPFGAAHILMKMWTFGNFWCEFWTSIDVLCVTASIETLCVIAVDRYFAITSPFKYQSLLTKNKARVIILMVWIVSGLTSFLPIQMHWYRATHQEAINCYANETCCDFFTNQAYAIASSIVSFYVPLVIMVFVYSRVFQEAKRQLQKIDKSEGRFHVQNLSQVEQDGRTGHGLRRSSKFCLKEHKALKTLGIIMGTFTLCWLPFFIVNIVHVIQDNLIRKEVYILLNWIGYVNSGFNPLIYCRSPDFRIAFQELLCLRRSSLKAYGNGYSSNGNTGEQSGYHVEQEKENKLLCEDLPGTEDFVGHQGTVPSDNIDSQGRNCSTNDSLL
Peg3 prom inh-1 – Peg3 promoter activity inhibition; AID 588405; 360,000 compounds, 1.7% hits; HeLa PEG-Prom luciferase reporter, luminescence, overnight; inhibition, % at 20 µM;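 active = inhibition of at least 50% at 20 µM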
Peg3 prom inh-2 – Peg3 promoter inhibition confirmation; shares compounds with Peg3 prom inh-1; inhibition, % at 20 µM; 1,300 compounds, 84% hits; HeLa PEG-Prom luciferase reporter, luminescence, overnight;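 active = at 20 µM dose, 40% or more inhibition averaged across four replicates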
Starred values were filed as active, the others as inactive; . = not tested or not shown.

SMILES	HIF-2a inh	TRPM1 prom inh	KKLEB tox	CF NFkB block	Beta2AR agonist	Peg3 prom inh-1	Peg3 prom inh-2
COCc1ccc(CN2CCC(C(=O)Nc3cccc(-c4cccc(Cl)c4)c3)CC2)o1	33.8	17.8	-8.8	14.6	37.5	103.4*	99.0*
Cc1ccc(-c2nnc(-c3ccc(NC(=O)Cc4cccs4)cc3)o2)cc1	-19.9	41.0	-77.2*	71.1*	6.8	55.5*	16.8
Cc1ccc(O)c(Nc2ncnc3ccc([N+](=O)[O-])cc23)c1	14.3	1.5	0.1	44.1	7.7	-3.6	.
CN=c1scc(-c2cccs2)n1/N=C/c1ccccc1O	90.1*	86.9*	-69.3*	-9.6	-6.5	90.9*	94.7*
COc1ccc(NC(=S)NC(NC(=O)c2cccc(Cl)c2)C(Cl)(Cl)Cl)c([N+](=O)[O-])c1 (stereo not drawn)	-40.1	-13.0	6.4	24.3	6.3	34.4	.
COC(=O)[C@@H](Cc1ccccc1)NC(=O)Cn1cc(C)c(=O)[nH]c1=O	4.6	-6.6	-4.5	-0.3	-1.0	5.7	.
Cc1ccc(C(=O)Nc2cnc3ccccc3c2)cc1	83.9*	84.4*	-20.4	-5.3	-0.5	99.0*	94.1*
c1ccc(SC23CC4CC(CC(C4)C2)C3)nc1	14.8	.	-3.5	-16.0	.	3.9	.
O=S(=O)(N[C@H]1C[C@@H](NS(=O)(=O)OCC(Cl)(Cl)Cl)C2CCCCC21)OCC(Cl)(Cl)Cl (stereo partly drawn)	-26.2	2.8	11.4	9.0	8.5	60.9*	83.7*
COc1ccc(S(=O)(=O)N2CCC[C@H]2C(=O)N2CCC[C@H]2C(=O)NCc2ccccn2)cc1C	-0.3	.	.	.	.	.	.
CCOC(=O)c1cccc(NC(=O)N[C@@H](C)C(=O)OC)c1	-7.6	-0.9	7.9	2.0	6.6	22.2	.
CN1CCN(c2nc(-c3ccccc3)nc3c2oc2ccccc23)CC1	8.8	-22.3	-2.1	-59.4	-9.2	65.9*	-3.0
Fc1c(F)c(F)c(/C=N/NC(=S)Nc2cccnc2)c(F)c1F	19.6	5.1	-16.7	37.3	4.0	101.0*	43.7*
O=C(CCc1ccccc1)NC(NC(=S)Nc1ccc(Br)cc1)C(Cl)(Cl)Cl (stereo not drawn)	15.3	28.1	9.2	16.3	6.0	53.1*	38.1
COc1cc(OC)c2cc(C(=O)N/N=C/c3ccccc3O)[nH]c2c1	1.6	32.7	-3.4	-2.3	-4.9	72.0*	59.2*
COc1ccc(-n2ncc3c(N4CCN(c5cc(C)ccc5C)CC4)ncnc32)cc1	2.5	-4.5	-2.6	10.4	6.4	8.1	.
CC(=O)N1C(=O)C2(NCC(C)N2)c2ccccc21 (stereo not drawn)	4.6	.	-4.3	6.4	.	-1.4	.
COc1cc(C(=O)N/N=C(\c2ccccc2)c2ccccn2)cc(OC)c1OC	28.9	78.4*	1.8	15.8	-5.5	107.0*	80.7*
COc1ccc(-c2nc(NC(=O)c3n[nH]c(=O)c4ccccc34)sc2C)cc1	3.2	13.0	8.1	4.1	2.6	59.6*	48.1*
O=C(O)CSc1nnc(COc2cccc3ccccc23)n1Cc1ccccc1	22.3	3.1	0.9	-13.4	1.3	-2.6	.
CCN(CC)CCN(C(=O)c1ccc2c(c1)OCCO2)c1nc2cc3c(cc2s1)OCO3	-26.0	-8.9	-11.4	-28.3	-3.0	-19.8	.
Cc1cccc(C)c1NC(=O)C(c1ccccc1)n1c(-c2ccccc2)nc2ccccc21 (stereo not drawn)	-31.6	.	.	.	.	.	.
CCC(C)n1cnc2c(c1=O)c1nc3ccccc3nc1n2-c1ccc2c(c1)OCCO2 (stereo not drawn)	-6.8	-8.3	-16.8	9.4	-1.6	56.0*	18.3
Cc1cccc(C)c1NC(=O)C(c1ccc(C#N)cc1)n1c(=O)c(-c2ccccc2)nc2ccccc21 (stereo not drawn)	-2.1	.	.	.	.	.	.
Cn1ccc2c(-c3ccc(C(F)(F)F)cc3)cc3c(c21)C1CCC3C1 (stereo not drawn)	4.7	.	-26.7	20.3	.	1.9	.
COc1ccccc1N1CCN(CC(O)COc2c(OC)cccc2OC)CC1 (stereo not drawn)	27.4	6.1	0.2	-8.0	0.4	2.9	.
Cc1cc(C)c2sc(N(CCCN(C)C)C(=O)c3ccc(S(=O)(=O)N(C)Cc4ccccc4)cc3)nc2c1	15.4	56.7	-10.6	7.9	30.7	97.1*	98.3*
